This is part of a sample that, as a whole, favours compounds with a hit. Of some 83,000 tested, about 20% had one in any assay.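 96-well plates, one dose, 48 hours. Percent growth reported; active if below 10.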 Unmarked numbers belong to inactive results. Active and inactive are the calls of the source.
Tests used:
Assay in all cases: NCI-60 one-dose screen, 48 h (100 = growth as untreated, 0 = no growth, -100 = all killed)
Conditions in all cases: 10 µM unless noted
[1] = tested on: DU-145 prostate
[2] = tested on: K-562 leukemia
[3] = tested on: MALME-3M melanoma
[4] = tested on: MDA-MB-231 breast
[5] = tested on: RXF 393 renal
[6] = tested on: SF-268 CNS
[7] = tested on: SF-295 CNS
[8] = tested on: SF-539 CNS
[9] = tested on: UACC-257 melanoma
[10] = tested on: M14 melanoma
[11] = tested on: HCT-15 colon
[12] = tested on: HT29 colon
[13] = tested on: SNB-75 CNS
[14] = tested on: SNB-19 CNS
[15] = tested on: U251 CNS
[16] = tested on: PC-3 prostate
[17] = tested on: SK-MEL-5 melanoma
[18] = tested on: UACC-62 melanoma
[19] = tested on: LOX IMVI melanoma
[20] = tested on: SK-MEL-28 melanoma

| Structure (SMILES) | growth [1] [%] | growth [2] | growth [3] [%] | growth [4] [%] | growth [5] | growth [6] [%] | growth [7] [%] | growth [8] | growth [9] [%] | growth [10] | growth [11] [%] | growth [12] | growth [13] [%] | growth [14] [%] | growth [15] [%] | growth [16] [%] | growth [17] [%] | growth [18] | growth [19] | growth [20] [%] |
| --- | --- | --- | --- | --- | --- | --- | --- | --- | --- | --- | --- | --- | --- | --- | --- | --- | --- | --- | --- | --- |
| Fc1cc(-c2nnc3n2NC(=Nc2ccc(Cl)cc2)CS3)c(Cl)cc1Cl | 97.8 | 51.5% | 105 | 104 | 89.8% | 91.7 | 81.5 | 98.6% | 92.5 | 92.4% | 97.3 | 93.8% | 71.7 | 93.6 | 94.9 | 111 | 88.9 | 81.4% | 86.5% | 99 |
| COc1ccc(OC)c(/C=C/C(=O)N/N=C/c2ccc(Cl)cc2)c1 | 14.8 | 14% | 54.1 | 28.1 | -19.8% (active) | 33.2 | 31.8 | -43.2% (active) | 53 | -34.4% (active) | 29.4 | 6.49% (active) | 44 | 22.6 | 18.4 | 26.2 | 30.6 | 42.1% | 36.7% | 38.8 |
| CNCCCC12CCC(c3ccccc31)c1ccccc12 | 103 | 80.6% | 82.6 | 80.2 | 61.7% | 92.5 | 100 | 99.2% | 95.9 | 80.4% | 95.4 | 60.4% | 60.2 | 91.5 | 81.1 | 71.9 | 75.3 | 90.9% | 79.6% | 87.4 |
| COc1ccc(C2CC(c3ccc(Nc4ccnc5cc(Cl)ccc45)cc3)=NN2C=O)cc1 (stereo not given) | 73.4 | 17.4% | 62 | 78.8 | 76.7% | 58 | 51.5 | 94.6% | 93.5 | 50.5% | 23.6 | 33.2% | 77.1 | 81.5 | 63.4 | 72.3 | 41.2 | 54.5% | 20% | 74.9 |
| CN1C(=C2C(=O)OC(C)(C)OC2=O)CCC1C(=O)NCc1ccc(Cl)cc1Cl (stereo not given) | 107 | 97.5% | 102 | 99.5 | 108% | 101 | 96.4 | 96% | 87 | 98.2% | 101 | 79.5% | 107 | 97.7 | 95.5 | 83 | 91.6 | 86.9% | 93.5% | 93 |
| CC(C)c1cc(C(C)C)c(S(=O)(=O)Oc2ccc(NC(=O)c3ccc(Cl)cc3)cc2)c(C(C)C)c1 | 43.7 | 16.4% | 53.8 | 52.1 | 51.4% | 50.6 | 11.4 | 73.6% | 24.7 | 36.2% | 20.2 | 46.6% | 64.9 | 17.6 | 20.9 | 14 | 31.4 | 9.11% (active) | 33.5% | 56.8 |
| O=c1[nH][n+](-c2ccc(Br)cc2)no1 | 57.9 | 10.9% | 60.3 | 68.7 | 105% | 32.8 | 21.3 | 7.06% (active) | 55 | 74% | 33.5 | 90% | 77.1 | 77.8 | 73.3 | 70.7 | 57.8 | 9.27% (active) | 7.47% (active) | 61.2 |
| CCc1cccc2c1S/C(=C/c1ccc(OC)cc1)C2=O | 49.5 | 11.2% | 51.7 | 46.5 | 40.1% | 64.5 | 62.9 | 8.87% (active) | 72.6 | 28.3% | 28.1 | 84.5% | 26.6 | 45.2 | 41.7 | 33.9 | 57.2 | 31.2% | 40.3% | 59.3 |
| COc1nc2ccc(C)cc2cc1-c1nc2c(cnn2-c2ccccc2)c(=O)[nH]1 | 97.2 | 34.8% | 126 | 103 | 89.4% | 93.8 | 90.9 | 99.9% | 86.4 | 71% | 61.8 | 48.3% | 87.2 | 84 | 82.6 | 65.9 | 76.9 | 60.2% | 70.4% | 81.9 |
| CCc1nnc(NC(=O)c2nnn(-c3ccccc3)c2-c2ccco2)s1 | 101 | 71.8% | 98.9 | 92.9 | 100% | 107 | 87.2 | 99.7% | 102 | 98.4% | 51.5 | 109% | 89.6 | 93.9 | 84 | 64.7 | 83.2 | 86.5% | 89% | 95.1 |
| c1ccc(Nc2cc(-c3cccnc3)[nH]n2)cc1 | 100 | 101% | 118 | 107 | 107% | 85.8 | 97.6 | 70.2% | 100 | 117% | 101 | 100% | 52.8 | 77.9 | 84 | 102 | 101 | 102% | 103% | 105 |
| O=C(CS(=O)c1oc(-c2cccs2)nc1S(=O)(=O)c1ccc(Br)cc1)c1ccccc1 (stereo not given) | 104 | 95.3% | 119 | 105 | 105% | 99.2 | 101 | 87% | 98.8 | 99.5% | 101 | 102% | 79.9 | 86.9 | 88.2 | 85.5 | 97.7 | 88.4% | 104% | 105 |
| C=C(C)[C@@H]1CC[C@]2(N=C=O)CC[C@]3(C)[C@H](CC[C@@H]4[C@@]5(C)Cc6c([nH]c7ccccc67)C(C)(C)[C@@H]5CC[C@]43C)[C@@H]12 | 63.2 | 3.74% (active) | 101 | 68.4 | 81.6% | 80.7 | 111 | 89.3% | 109 | 70.5% | 47 | 98.5% | 79.8 | 91.4 | 65.4 | 40.3 | 101 | 101% | 87.7% | 106 |
| CCCCNc1nc(NN2C(=O)c3cccc4cccc(c34)C2=O)nc(-n2cnc3ccccc32)n1 | 98.6 | 34% | 105 | 87.8 | 74.8% | 89.9 | 88.9 | 75.9% | 99 | 103% | 85.2 | 98% | 85.8 | 86.9 | 69.3 | 77.4 | 75.6 | 88.3% | 87.4% | 94.1 |
| c1ccc(Cc2nn3cc(-c4ccccc4)nc3s2)cc1 | 99 | 93.8% | 111 | 109 | 129% | 98 | 97.8 | 106% | 108 | 90.3% | 95.1 | 94.9% | 102 | 103 | 107 | 93.7 | 101 | 82.6% | 86.2% | 109 |

From PubChem BioAssay (NCI)
